The inhibition is the change of the read-out against control, counted positive when it falls.

Where “and” joins values, the source holds several entries; their conditions need not be identical. Equal values may be shown once. The campaign covered roughly 260,000 compounds. About 1,500 (0.58%) were called active. Not shown: some 5% with an inconclusive outcome. These entries were drawn from the full list. Results with a measured potency or affinity are listed apart. Values without a mark were called inactive.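 The calls were made as follows: active = inhibition above a set limit at one or more doses, reproduced on every date tested; inconclusive = results disagree between test dates, or hit never tested in dose response; inactive = the rest.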

In this assay the target is Virion infectivity factor (Human immunodeficiency virus type 1 group M subtype B (isolate BH10)) + Virion infectivity factor (Human immunodeficiency virus type 1 group M subtype B (isolate BRU/LAI)) + Virion infectivity factor (Human immunodeficiency virus type 1 group M subtype B (isolate PCV12)) + Virion infectivity factor (Human immunodeficiency virus type 1 group M subtype B (isolate HXB2)) + DNA dC->dU-editing enzyme APOBEC-3G (Homo sapiens) (UniProt P69720+P69721+P69722+P69723+Q9HC16). Kind of assay: HIV-1 Vif–A3G interaction blockers – biochemical, TR-FRET, GST-Vif 1-94, biotin-A3G peptide, dose response retest, primary screen (AID 1117319).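 Also: Vif residues 1-94 fused to GST binding biotinylated APOBEC3G peptide 110-148; 0% = full assay without inhibitor and 100% = GST in place of GST-Vif.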 Conditions: TR-FRET GST-Vif / biotin-A3G peptide binding; active compounds read high. (Time-resolved FRET reads energy transfer from a long-lived donor to a nearby acceptor.)
Take `Cc1cc(C)cc(NC(=O)CCNS(=O)(=O)c2ccc3c(c2)oc(=O)n3C)c1`: the inhibition was 17.7%.

In the case of `CC1CC(C)(C)NC(=S)N1CCCC(=O)Nc1ccc(Br)cc1` (stereo unspecified), the inhibition is -9.53%.

Consider `O=C(NC1CCCCC1)C12CC3CC(CC(Cl)(C3)C1)C2`, for which the inhibition was 9.37%.

With `COc1ccc(O)c(CN2CC3CCC(CC3)C2)c1`, the inhibition was 4.35%.

Take `COc1ccc(N2CCN(C(=O)COC(=O)CNC(=O)c3ccccc3)CC2)cc1`: the inhibition is 3.12%.

For `CC1(C)NC(=O)N(CC(=O)NNC(=O)c2ccccc2F)C1=O`, the inhibition is -5.82%.

For the molecule `FC(F)(F)c1cnc(N2CCN(C(=S)NCc3ccccc3)CC2)c(Cl)c1`, the inhibition is -5.24%.

For the molecule `COc1cc2[nH]c3c(=O)n(N)c(=O)[nH]c3c2cc1OC`, the inhibition is -6%.

On to `O=[N+]([O-])c1ccccc1S(=O)(=O)Nc1ncccn1`, for which the inhibition was 5.53%.

Consider `O=[N+]([O-])c1ccccc1S(=O)(=O)NC1CCCCCCC1`, for which the inhibition was 8.73%.

As for `CCN(C(=O)COC(=O)c1oc2ccc(OC)cc2c1C)C1CCCCC1`, the inhibition was -5.77%.

Turning to `CC1CCCN(C(=O)NC(=O)c2ccc(Cl)cc2)C1` (stereo unspecified), the inhibition was -0.86%.

In the case of `Cc1ccc(NC(=O)CCNS(=O)(=O)c2cc(Br)cnc2N)cc1Cl`, the inhibition was 5.11%.

As for `Cc1cc(C)cc(NC(=O)CCNS(=O)(=O)c2cc(Br)cnc2N)c1`, the inhibition was -18.9%.

On to `O=C(COC(=O)CCCSc1nc2ccccc2[nH]1)Nc1cccc(F)c1`, for which the inhibition is -3.43%.

Consider `COC(=O)c1ccc(Cn2nnc3ccccc32)cc1`, for which the inhibition is 26.1%.

As to `Cc1ccc(S(=O)(=O)N2C(=O)CCC2C(N)=O)cc1` (stereo unspecified), the inhibition was -11.2%.

As for `O=C(C1CCCO1)N1CCC(O)(c2ccccc2)CC1` (stereo unspecified), the inhibition was -9.62%.

`O=C(C1CCCO1)N1CCN(C(=S)NC2CC2)CC1` (stereo unspecified): the inhibition is -5.45%.

On to `Cc1c(C)c(C)c(CN2CCSCC2)c(C)c1C`, for which the inhibition is 21.2%.

Take `CCN(C(=O)CN1CCN(c2ccccc2)CC1)c1c(N)n(Cc2ccccc2)c(=O)[nH]c1=O`: the inhibition was -6.89%.

On to `CCN(C(=O)CN1CCN(c2ccc(OC)cc2)CC1)c1c(N)n(Cc2ccccc2)c(=O)[nH]c1=O`, for which the inhibition was 20.7%.

In the case of `CC(=O)c1ccc(N2CCN(CC(=O)N(CC(C)C)c3c(N)n(CC(C)C)c(=O)[nH]c3=O)CC2)cc1`, the inhibition is 19.2%.

For `CC(C)CN(C(=O)CN1CCN(c2ccc([N+](=O)[O-])cc2)CC1)c1c(N)n(CC(C)C)c(=O)[nH]c1=O`, the inhibition was 13.2%.

On to `Cc1cc(C(C)(C)C)oc1C(=O)N(CC(=O)NC1CCCC1)Cc1ccc(F)cc1`, for which the inhibition was 0.27%.

For `CCOC(=O)C1(Cc2cccc(F)c2)CCN(Cc2ccon2)CC1`, the inhibition was -4.55%.

Regarding `Cc1ccccc1C(=O)O/N=C1\CCS(=O)(=O)c2sccc21`, the inhibition is 1.21%.

As to `CCCCOc1ccc(S(=O)(=O)Nc2cc(OC)ccc2OC)cc1`, the inhibition was 1.88%.

Turning to `CCOc1ccc(S(=O)(=O)Nc2cc(OC)ccc2OC)cc1`, the inhibition was 6.81%.

As to `CCOc1ccc(/C=N/NC(=O)CN2CCCCCCC2)cc1`, the inhibition is 7.01%.

As for `COc1ccc(NC(=O)NNC(=O)c2ccc(Cl)cc2Cl)cc1OC`, the inhibition is 0.67%.

As to `O=C(O)c1ccc(NS(=O)(=O)c2ccc3c(c2)C2C=CCC2C(c2ccccc2F)N3)cc1` (stereo unspecified), the inhibition was -10%.

For the molecule `Cc1c(Cl)cccc1NS(=O)(=O)c1ccccc1`, the inhibition was -1.9%.

As to `COc1cccc(NS(=O)(=O)c2ccc3c(c2)NC(=O)CC(=O)N3)c1`, the inhibition was -6.3%.

With `O=C(O)c1cccc(S(=O)(=O)Nc2ccccc2Cl)c1`, the inhibition is 65.8%.

As to `CN(C)CCNC(=O)Cn1nc(C(F)F)cc1C1CC1`, the inhibition is 12.5%.

For the molecule `O=C(Nc1nc2c(ccc3ccccc32)s1)c1cc([N+](=O)[O-])ccc1N1CCOCC1`, the inhibition is -2.48%.

In the case of `CC(=O)Oc1ccccc1C(=O)N1CCN(S(=O)(=O)c2ccc3ccccc3c2)CC1`, the inhibition was -7.33%.

Turning to `CC(=O)c1ccc(NC(=O)Cn2nc(C)cc2C)cc1`, the inhibition is 1.14%.

On to `Cc1cc(C)n(CC(=O)NNC(=O)c2ccc(S(C)(=O)=O)cc2)n1`, for which the inhibition is -6.9%.

With `Cc1nc(C)n(CC(O)COc2ccc(C(=O)c3ccccc3)cc2)n1` (stereo unspecified), the inhibition is 11.5%.

`CCCc1cc(=O)oc2c(CN3CCCC3)c(O)ccc12`: the inhibition was -2.7%.

Turning to `Cc1cc2oc(=O)cc(CN3CCCCC3)c2cc1O`, the inhibition was -5.08%.

For `CCc1cc(=O)oc2cc(C)c(CN3CCCC(C)C3)c(O)c12` (stereo unspecified), the inhibition was 11.2% and 11.8%.

Take `CCCc1cc(=O)oc2c(CN3CCCC3)c(O)c(Cl)cc12`: the inhibition was 8.61%.

Turning to `Fc1ccc2nc(Nc3ccccc3)sc2c1`, the inhibition is -8.41%.

Turning to `CCCCNC(=O)CN1CCN(Cc2ccc3cc(OC)ccc3c2)CC1`, the inhibition is -10.8%.

For `CSc1nc(NCc2ccco2)c2c3c(sc2n1)CN(C)CC3`, the inhibition was 21.2%.

As for `CCN1CCc2c(sc3c2c(NCc2ccco2)nc2nnnn23)C1`, the inhibition was 11.3%.

As to `Cc1ccc(OCC(=O)N/N=C2/SCC(=O)N2Cc2ccco2)cc1`, the inhibition is 11.4%.

Take `Cc1ccc(-c2nnc(SCC(=O)NNC(=O)COc3cccc(C)c3)n2C)cc1`: the inhibition is -3.33%.

On to `C=CCn1c(C)cc(C(=O)CSc2nc3ccccc3c(=O)[nH]2)c1C`, for which the inhibition was 11.7%.

Consider `COCCn1c(C)cc(C(=O)CSc2nc3ccccc3c(=O)[nH]2)c1C`, for which the inhibition is 25.5%.

As to `COc1ccccc1C1CCN(Cc2ccc(Cl)c(Cl)c2)CC1`, the inhibition was -7.3%.

As for `CC(C)(C)C(=O)Cn1c[n+](N)cn1`, the inhibition was 2.71%.

Turning to `Cc1c(Br)c(=O)oc2c(C)c(O)ccc12`, the inhibition was -26.6%.

Consider `Cc1c(Br)c(=O)oc2c(Br)c(O)ccc12`, for which the inhibition was -6.73%.

As to `Cc1cc(SCC(=O)N/N=C/c2ccc(O)cc2O)c(C)cc1Br`, the inhibition was 31.7%.

As for `Cc1cc(SCC(=O)N/N=C/c2ccc(O)c(O)c2)c(C)cc1Br`, the inhibition was 7.89%.

For `COc1ccc(CN2C(=O)c3cccnc3C2=O)cc1S(=O)(=O)N1CCCCC1C` (stereo unspecified), the inhibition is 1.43%.

For the molecule `CCOC(=O)C1=C(C)C(c2ccccc2OC)NC(=O)N1` (stereo unspecified), the inhibition was 25.5%.

With `O=C(c1ccccc1)c1ccc(Oc2ncccn2)cc1`, the inhibition is -0.66%.

For `N#CCc1ccc(Oc2ncccn2)cc1`, the inhibition is 2.04%.

With `O=C(COC(=O)c1ccccc1Nc1ccc(SC(F)F)cc1)NC1CC1`, the inhibition is -3.33%.

On to `CCCCOc1ccc(C(=O)NCC(=O)OCCCOC(=O)CNC(=O)c2ccc(OCCCC)cc2)cc1`, for which the inhibition was -9.89%.

As to `CCCCCOc1ccc(C(=O)NCC(=O)NCC(=O)OCC)cc1`, the inhibition is 21.7%.

As to `NC(=O)C1CCN(C(=O)c2cc3n(n2)C(C(F)(F)F)CC(c2ccco2)N3)CC1` (stereo unspecified), the inhibition is 21.3%.

As to `NC(=O)c1cc2n(n1)C(C(F)(F)F)CC(c1ccco1)N2` (stereo unspecified), the inhibition is 28%.

Regarding `COc1ccccc1N1CCN(C(=O)c2cc3n(n2)C(C(F)(F)F)CC(c2ccco2)N3)CC1` (stereo unspecified), the inhibition is 3.76%.

For the molecule `O=C(O)c1cc2n(n1)C(C(F)(F)F)CC(c1ccco1)N2` (stereo unspecified), the inhibition was 23.7%.

As for `O=C(c1cc(-n2cnnc2)ccc1Cl)N1CCN(c2nc(-c3ccccc3)cs2)CC1`, the inhibition is -0.17%.

As for `O=C(NC12CC3CC(CC(C3)C1)C2)N(Cc1ccccc1)Cc1ccncc1`, the inhibition was -2.12%.

As for `Cc1cc(C)n2nc(SCCCC(=O)c3ccccc3)nc2n1`, the inhibition was -0.54%.

With `COc1ccccc1NC(=S)NNC(=O)c1cc(C)n(C)n1`, the inhibition was 5.87%.

Regarding `COc1ccc2[nH]c(C)c(CCNC(=S)Nc3ccccc3C)c2c1`, the inhibition is -0.27%.

For the molecule `O=c1oc2cc(O)c(Cl)cc2c2ccccc12`, the inhibition was -238%.

In the case of `O=c1oc2cc(O)ccc2c2ccccc12`, the inhibition was -45.8%.

As to `O=c1oc2cc(O)ccc2c2oc3cc(O)ccc3c12`, the inhibition is 21.4%.

Consider `O=c1oc2ccccc2c2oc3cc(O)c(O)cc3c12`, for which the inhibition was 24.2%.

Regarding `COc1cccc(NC(=O)CN(C)C(=O)c2cc(-c3cccc(Br)c3)nc3ccccc23)c1`, the inhibition is 4.76%.

Turning to `CCOC(=O)c1nc(NCc2cccc(OC)c2)c2ccccc2n1`, the inhibition was -2.69%.

With `O=C(COC(=O)c1cc(=O)[nH]c2ccccc12)NC1CCCC1`, the inhibition was 8.34%.

Consider `CCOC(=O)c1cnc2c(C#N)cnn2c1N`, for which the inhibition is -5.32%.

Regarding `CCOC(=O)c1cnc2c(C(=O)OCC)cnn2c1N`, the inhibition was 4.51%.

Regarding `CCSc1nc(-c2ccccc2)c(-c2ccccc2)n1CC(O)CO` (stereo unspecified), the inhibition is -5.14%.

In the case of `CCc1ccc[n+](-c2[nH]c(=O)sc2/C=N/NC([S-])=Nc2ccccc2)c1`, the inhibition was 30%.

On to `Cc1ccc[n+](-c2[nH]c(=O)sc2/C=N/N=C(\[O-])CCn2c3ccccc3c3ccccc32)c1`, for which the inhibition was -0.87%.

Turning to `O=C(Nc1ccc(F)cc1Cl)c1ccc2c(=O)n3c(nc2c1)CCC3`, the inhibition was 2.76%.

As for `O=C(CSc1ccc2c(c1)OCCO2)N1CCN(c2ccccc2O)CC1`, the inhibition is 14.3%.

Turning to `Nc1cc(Cl)ccc1Oc1ccccc1`, the inhibition is -0.78%.

As for `Nc1cc(Cl)ccc1Oc1ccc(Cl)cc1`, the inhibition is 14.4%.

Take `CC(=O)Nc1ccc(S(=O)(=O)NCCC(=O)N2CCC(Cc3ccccc3)CC2)cc1`: the inhibition was -8.11%.

As for `CCC(=O)N(CCC1(C(C)C)CCOC(C)(C)C1)Cc1ccco1` (stereo unspecified), the inhibition is 1.68%.

Consider `CC(C)(C)CN1CCNC(=O)C1CC(=O)NCCN1CCCc2ccccc21` (stereo unspecified), for which the inhibition was 20.1%.

As to `O=C(CC1C(=O)NCCN1Cc1ccccc1)NCCN1CCCCC1=O` (stereo unspecified), the inhibition is 4.62%.

In the case of `Cc1ccccc1NC(=O)c1cnn(-c2ccccc2)c1C`, the inhibition is -7.17%.

The values above are taken from PubChem BioAssay AID1117319 (Southern Research Institute, 2015).
